Measurements from paper PMC7819943, “Rice protein-binding microarrays: a tool to detect cis-acting elements near promoter regions in rice”.
Whole data set: some 68,000 sequences, median “fluorescence intensity (a.u.)” near 9,100, cut for the highest 2% near 16,000. What follows is part of a selection rich in the highest values, with near analogues and random picks from the rest.

molecular target: OsWRKY34 (Oryza sativa, UniProt Q0JBA9 1-250); experiment: protein-binding microarray (RPBM); PBS, 2% BSA, 51.3 ng/ul salmon testes DNA, 50 uM zinc acetate, 200 nM TF, 25 C, 1 h; high values mean tight binding; conditions: protein: recombinant; tags: N-terminal polyhistidine and DsRed monomer fusion (pET32a); label: CyDye5-dUTP incorporated in the synthesized complementary strand; 3' TTTTT single-stranded linker to array surface; dsDNA, one strand shown
Summary of the method: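 Per-feature fluorescence intensity (arbitrary units), read on an Axon 4000B scanner, is the binding signal. Transcription factors carrying an N-terminal polyhistidine tag and DsRed fusion were expressed in E. coli BL21-CodonPlus and purified on Ni–NTA. A custom Agilent array, made double-stranded by primer extension with Cy5-dUTP and blocked with 2% BSA, was incubated with 200 nM protein in PBS, 2% BSA, salmon testes DNA and 50 µM zinc acetate at 25 °C for 1 h and then washed.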

Chain of OsWRKY34 (Q0JBA9 entry or part of it): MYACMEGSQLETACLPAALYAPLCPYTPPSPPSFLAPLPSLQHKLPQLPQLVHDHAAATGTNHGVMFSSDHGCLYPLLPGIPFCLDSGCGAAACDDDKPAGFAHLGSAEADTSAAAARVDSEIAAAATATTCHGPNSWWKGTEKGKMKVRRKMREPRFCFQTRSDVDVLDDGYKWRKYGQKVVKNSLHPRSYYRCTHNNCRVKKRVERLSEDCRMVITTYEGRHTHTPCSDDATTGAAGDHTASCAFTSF

Going from “GTTAGGCATGCTGCTTGTTTATTTTTTTTCAAGTTGAGAACGGAGTCACCTAGTGCAG” to “GCTACTGGTGCCGGCCGCCGTCCTCCTGCTTCCGCCGCCGCGGAGTCACCTAGTGCAG”, the binding signal rises from 8140 fluorescence intensity (a.u.) to 9560 fluorescence intensity (a.u.).

Compared with “CCCATCATGTGACTTCCATCCTTGTTCCTAGCTGCATGCACGGAGTCACCTAGTGCAG”, “TCTTCACATGCTATTTTGTGTTATTCTTGCCTATAAATGACGGAGTCACCTAGTGCAG” is lower in binding signal: 9270 fluorescence intensity (a.u.) for the first, 8310 fluorescence intensity (a.u.) for the second.

Going from “ACATGTAAACTGTGCAATTGATTTTTTTTGTCCACATTTACGGAGTCACCTAGTGCAG” to “AGAGGAGACAGAACCCCTGACTTTATACAGTTTGCAGTTACGGAGTCACCTAGTGCAG”, the binding signal falls from 10400 fluorescence intensity (a.u.) to 8340 fluorescence intensity (a.u.).

Compared with “CGCCGCCGCATCTCCTCCTTCCTCTCTTGGCAACTGTCGGCGGAGTCACCTAGTGCAG”, “TTTTTGTTTCTATTGGAGGTTGTCATGTTTATCTACCTTTCGGAGTCACCTAGTGCAG” is higher in binding signal: 8300 fluorescence intensity (a.u.) for the first, 9650 fluorescence intensity (a.u.) for the second.

First: GTAGGAAAGTTTGTTTGTGTGTGTAGAAAAGTTTTGATGTCGGAGTCACCTAGTGCAG
Second: TTCCTTCTTCCTTCTTTTTTTCTCTCTTCTCCTTTTTTTTCGGAGTCACCTAGTGCAG
The binding signal of the first is higher: 21000 fluorescence intensity (a.u.) for the first, 10300 fluorescence intensity (a.u.) for the second.

Going from “GACATATTTTTTTCTCCTCTCTTTTTTCATTTGTTTTTTTCGGAGTCACCTAGTGCAG” to “AGTTTGTGTGTGTAGGAAAGTTTTGATGTGATGAAAAAGTCGGAGTCACCTAGTGCAG”, the binding signal falls from 11600 fluorescence intensity (a.u.) to 8680 fluorescence intensity (a.u.).

Going from “TTGTAAGTTTGTGTGTAGGAAAGTTTTGATGTGAGGAAAACGGAGTCACCTAGTGCAG” to “ACATGGGCTGGGCTGGGCTGGGCTCTTCTTCCTTTTTGTTCGGAGTCACCTAGTGCAG”, the binding signal rises from 9150 fluorescence intensity (a.u.) to 21900 fluorescence intensity (a.u.).

Compared with “TCCTTGGGCTTTTTTTCTTGTTCGGGGTTGAGAGGCAATGCGGAGTCACCTAGTGCAG”, “GATTCCTTCCTTTTGTTTTTGGGCCGAATTCTCCTTCTTTCGGAGTCACCTAGTGCAG” is lower in binding signal: 18700 fluorescence intensity (a.u.) for the first, 13000 fluorescence intensity (a.u.) for the second.

Compared with “GGCGGGGTTGGGGCGGCAGGCGGCTGTGAGGTTCTTGATTCGGAGTCACCTAGTGCAG”, “TTGAGTTGTGTTCTTGGTTGGGGAGGAGGAGGAGGAGATGCGGAGTCACCTAGTGCAG” is lower in binding signal: 16100 fluorescence intensity (a.u.) for the first, 15100 fluorescence intensity (a.u.) for the second.

First: GTCTACTATCCTCTTTCATTGTCTTTTTGTTGGTTGGTTTCGGAGTCACCTAGTGCAG
Second: ACACACACTTTACAGGTTTACAGCCCAACTTATCCGTGCACGGAGTCACCTAGTGCAG
The binding signal of the first is higher: 17600 fluorescence intensity (a.u.) for the first, 9890 fluorescence intensity (a.u.) for the second.

Compared with “ATTTCTTTCCATCCATAATTACTAGGCTGCATTGCCTCTTCGGAGTCACCTAGTGCAG”, “CTCGTACTAGGGTGTCATGCTGTTGGTTCCGGTGAATCTTCGGAGTCACCTAGTGCAG” is lower in binding signal: 8720 fluorescence intensity (a.u.) for the first, 8270 fluorescence intensity (a.u.) for the second.

First: AAATTCAAACTAGTTTCTACATAGCCTCTTTTCTCTATTTCGGAGTCACCTAGTGCAG
Second: TGTTTATTTTTTTCGTTAAATTTGATTGTTTCCATTTGCACGGAGTCACCTAGTGCAG
The binding signal of the first is higher: 10900 fluorescence intensity (a.u.) for the first, 9770 fluorescence intensity (a.u.) for the second.

First: ACCCGCCCCTGCTGCTCACCGCTCCAGCCTCCGCTCATCCCGGAGTCACCTAGTGCAG
Second: TGAGTTTGTTTGCTGGGTTGGTTCGTGCGTTTTCTTGGATCGGAGTCACCTAGTGCAG
The binding signal of the first is lower: 8790 fluorescence intensity (a.u.) for the first, 18800 fluorescence intensity (a.u.) for the second.

Going from “CCGCTGCTGTTTTCTTTTCTTTTGTAAGTGTGTAACGTTACGGAGTCACCTAGTGCAG” to “CGTTATTCCGCTGTTGTTTTTTTTTTCTTTTGTAAGTATGCGGAGTCACCTAGTGCAG”, the binding signal rises from 9400 fluorescence intensity (a.u.) to 17500 fluorescence intensity (a.u.).

Going from “TTGGATTGGTTTCTTTCTGCTCTGTTGCAGCTCCGTTGTCCGGAGTCACCTAGTGCAG” to “CGTCTCTTTTATCCTTCTTTTTTTTCCCATTTTTCTTTTTCGGAGTCACCTAGTGCAG”, the binding signal rises from 9560 fluorescence intensity (a.u.) to 11900 fluorescence intensity (a.u.).

Compared with “CCGCTGTTATTCCCTTTGTTGTTTTTTCTCAAGTAAATTTCGGAGTCACCTAGTGCAG”, “CCATTTAGATTGGTGCCATTTTAAACTATATCTTTTTCTTCGGAGTCACCTAGTGCAG” is lower in binding signal: 13200 fluorescence intensity (a.u.) for the first, 8220 fluorescence intensity (a.u.) for the second.

Compared with “GGCGGATTTCGGTTTCTTCGTGTGTTTGTTGGTTGCGTTGCGGAGTCACCTAGTGCAG”, “AGTTTTATCCTGGGTTTGTGTTTGGTGCTGTTCTTGCGTGCGGAGTCACCTAGTGCAG” is lower in binding signal: 12700 fluorescence intensity (a.u.) for the first, 10200 fluorescence intensity (a.u.) for the second.

Compared with “GGTTGGTTTCTTTCGTTGGATTGTTTCGAGCCAGGGTTTCCGGAGTCACCTAGTGCAG”, “CTTGGTGGTTCTTTTCTTCTTCTAGATTTATCCCCATTTTCGGAGTCACCTAGTGCAG” is lower in binding signal: 16900 fluorescence intensity (a.u.) for the first, 16700 fluorescence intensity (a.u.) for the second.

First: AGGGTTTTTTTTGTCACTTTCGTTGTCAGTTTCTTTTTTCCGGAGTCACCTAGTGCAG
Second: TCTCTCGCCGATTCCGCCACCGCCGCCGCGCCGCGCCTCGCGGAGTCACCTAGTGCAG
The binding signal of the first is higher: 14100 fluorescence intensity (a.u.) for the first, 9420 fluorescence intensity (a.u.) for the second.

Compared with “GACGGTGGCCATTCTAATTCCTCTATTGCAGGGTCTAACTCGGAGTCACCTAGTGCAG”, “TATATCCTATCTCTCACTTCACTCATATAGTGGTTAACTCCGGAGTCACCTAGTGCAG” is higher in binding signal: 8310 fluorescence intensity (a.u.) for the first, 9570 fluorescence intensity (a.u.) for the second.

First: ACTTTTCTACACACATAAACTTCTAACTTTTTCATCACATCGGAGTCACCTAGTGCAG
Second: GTAGTGCTGATGTTGTACTGTGTTTTTTTACCCGTTTTATCGGAGTCACCTAGTGCAG
The binding signal of the first is higher: 13400 fluorescence intensity (a.u.) for the first, 11500 fluorescence intensity (a.u.) for the second.

Going from “CCACCACCACCACGCCACGGCAGCCGCACCGCACCGCACCCGGAGTCACCTAGTGCAG” to “CACACCTCGCCTCCTCCTCGGCTTGGATCTCGCCGCATCACGGAGTCACCTAGTGCAG”, the binding signal falls from 8390 fluorescence intensity (a.u.) to 8210 fluorescence intensity (a.u.).

Going from “AACGGTACCATCACCATCATTTATCATGGGCACAACTTGCCGGAGTCACCTAGTGCAG” to “CCTTCGTCGACCCTCCGCCGCCGCCGCCGCCGCCGCCGACCGGAGTCACCTAGTGCAG”, the binding signal falls from 8810 fluorescence intensity (a.u.) to 8660 fluorescence intensity (a.u.).

Compared with “CAACATACAGGGAGTTTTTACCGGCCGCCCTCTACTCTCACGGAGTCACCTAGTGCAG”, “GAGTTAGCCATGGCCTGTCAATTACTGGAACTCTGTTGTACGGAGTCACCTAGTGCAG” is lower in binding signal: 9800 fluorescence intensity (a.u.) for the first, 8220 fluorescence intensity (a.u.) for the second.

Going from “GTTGCTTTTGCTGGAGTAGTACTTCTATTTATCTTCAAACCGGAGTCACCTAGTGCAG” to “TGGTCTTGCCTCTCGCTTAGCCTTTTTGTTGCCTTGTGCTCGGAGTCACCTAGTGCAG”, the binding signal rises from 9100 fluorescence intensity (a.u.) to 12300 fluorescence intensity (a.u.).

Going from “ATCTGTTCGTGGGTTGCTTGCTCAGTCGACCAATCGTTGACGGAGTCACCTAGTGCAG” to “CTGGTCAGTTGGTCTTGTGTTTTGGGCTTTTTCGGCCCGTCGGAGTCACCTAGTGCAG”, the binding signal falls from 19200 fluorescence intensity (a.u.) to 12200 fluorescence intensity (a.u.).

First: TTTTCGCATGTTTCTTTTCTTTTTTTTTCTTTTCTTTTCCCGGAGTCACCTAGTGCAG
Second: GGAGGGTCTGTTTTCTTGTGTGCGAGCCTTGCTAGTTGCTCGGAGTCACCTAGTGCAG
The binding signal of the first is higher: 16600 fluorescence intensity (a.u.) for the first, 16500 fluorescence intensity (a.u.) for the second.

Going from “CTCAGTCGACCAATCGTTGATCGCCACGTCGGCTGTTCTTCGGAGTCACCTAGTGCAG” to “TTCGTGGTTTCGTTCAGCTTGATTTCGCTTGACACATCGACGGAGTCACCTAGTGCAG”, the binding signal rises from 8350 fluorescence intensity (a.u.) to 9110 fluorescence intensity (a.u.).

First: CTGTAGTTGCCTTTGTTGGTCTTGGTTTTGCTGTTCTGGTCGGAGTCACCTAGTGCAG
Second: TGTTTTTTCCTTTTTTTTTCTTTTCTTTTTCTCTCTTCCCCGGAGTCACCTAGTGCAG
The binding signal of the first is higher: 9910 fluorescence intensity (a.u.) for the first, 8200 fluorescence intensity (a.u.) for the second.

First: CATTTTCTTGGTTTGGTCTTTTTTATTGTTGGGTGTGTTTCGGAGTCACCTAGTGCAG
Second: GGGCTTGCGATCGTGTTGTGTTGGGTTGGGTCTTGGGTTTCGGAGTCACCTAGTGCAG
The binding signal of the first is lower: 15500 fluorescence intensity (a.u.) for the first, 29400 fluorescence intensity (a.u.) for the second.

With “TTTTTTCTTTTTTTTTTTGTTTTTTCTCGCCTTTTTTTCCCGGAGTCACCTAGTGCAG” the binding signal was 11900 fluorescence intensity (a.u.).
